In the library only some 3.2% were active in any assay of this set; here they are far more common.
TbPYK inhibitor – blocks Trypanosoma brucei pyruvate kinase. Q57TT1. TbPYK enzyme, Kinase-Glo Plus ATP luminescence, 45 min. Potency, µM (series often up to 76.8 µM), usual class: inhibitors. 410,000 compounds, 0.12% hits. AID 624173; further: nearly all actives have a fitted effect of over 50% in size
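Assay buffer: 50 mM TEA pH 7.2, 100 mM KCl, 10 mM MgCl2, 0.05% BSA, 0.01% Tween-20. Pyruvate kinase from T. brucei plus substrate met compound, then ADP (130 uM final). Luminescence was read post 45 min RT.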
RE007 growth inh – less growth of the S. pombe RE007 Vpr strain; S. pombe RE007 Vpr strain, BacTiter-Glo ATP luminescence, 24 h; Potency, µM (doses to about 92.2 µM), actives largely listed as inhibitors; 360,000 compounds, 0.21% hits; active means well fitted falling curve with a large enough effect; inconclusive means small, poorly fitted or top-dose-only effect; inactive means no such curve, though single readings can be large or run the other way; further: nearly all actives have a fitted effect of over 50% in size
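Fission yeast RE007 carrying one integrated HIV-1 vpr copy, seeded at OD 0.01 in PMG+AL medium with 23 nL pinned compound. Grown 24 h at 30 degrees; viability read by BacTiter-Glo luminescence after 5 min.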
AMA1-RON2 inh – disrupts binding of P. falciparum AMA1 to RON2; Potency, µM (series often up to 58.2 µM), hits mostly inhibitors; 360,000 compounds, 0.2% hits; AlphaScreen AMA1-biotinylated RON2 peptide binding; further: nearly all actives have a fitted effect of over 45% in size
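AMA1 (3D7) with his tag at 25 nM final met compounds first, then biotinylated RON2 peptide at 25 nM; detection used donor plus acceptor beads, 10 µg/mL apiece, read by AlphaScreen after 30 min at room temperature.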
LmPK inhibitor – LmPK (Leishmania mexicana) enzyme inhibition; Q27686; purified LmPK, Kinase-Glo ATP luminescence, 1 h; Potency, µM (series often up to 57.5 µM), actives largely listed as inhibitors; 290,000 compounds, 0.37% hits
Target sequence (Q27686 whole entry, looked up): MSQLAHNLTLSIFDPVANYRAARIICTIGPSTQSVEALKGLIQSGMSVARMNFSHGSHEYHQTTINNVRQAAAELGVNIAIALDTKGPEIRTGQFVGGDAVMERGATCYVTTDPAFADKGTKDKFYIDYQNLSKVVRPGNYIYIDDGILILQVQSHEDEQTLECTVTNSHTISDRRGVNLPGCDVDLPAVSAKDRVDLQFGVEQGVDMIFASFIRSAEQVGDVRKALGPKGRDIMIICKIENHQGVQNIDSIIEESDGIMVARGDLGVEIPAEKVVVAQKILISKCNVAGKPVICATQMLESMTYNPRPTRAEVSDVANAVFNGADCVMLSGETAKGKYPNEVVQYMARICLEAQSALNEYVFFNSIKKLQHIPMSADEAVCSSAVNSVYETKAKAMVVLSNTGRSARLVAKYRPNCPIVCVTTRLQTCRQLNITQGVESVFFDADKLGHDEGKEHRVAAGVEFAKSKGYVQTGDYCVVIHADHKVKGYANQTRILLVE
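qHTS format; LmPK 0.1 nM; substrates PEP 0.5 mM and ADP 0.1 mM. One-hour room-temperature incubation, then coupled luciferase luminescence; 0.5 nM enzyme wells mark activation.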
Sm TGR block – S. mansoni TGR enzyme inhibition. purified TGR, DTNB reduction, TNB absorbance 405 nm. Potency, µM (series often up to 114 µM), actives largely listed as inhibitors. 360,000 compounds, 3% hits; further: nearly all actives have a fitted effect of over 60% in size
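First, TGR (20 nM dispensed) and NADPH were mixed with compound. Second, a 15 min room-temperature incubation followed. Third, further NADPH and then DTNB were added to start the reaction. Finally, TNB absorbance was monitored kinetically.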
A number is an active result; i = inactive; ? = inconclusive; nt = no result shown; ! = not confirmed by another sample; [ ] = dose if it differs, or a comment. Unless noted, the call rests on the fitted dose curve; in most records, active means well fitted curve in the direction sought with a large enough effect; inconclusive means small, poorly fitted or top-dose-only effect, or another doubt; inactive means no such curve, though single readings can be large; an effect the other way counts as inactive or inconclusive.

SMILES | TbPYK inhibitor | RE007 growth inh | AMA1-RON2 inh | LmPK inhibitor | Sm TGR block
Cc1cccc(C)c1N1C(=O)CC(N2CCSCC2)C1=O (stereo not drawn) | i | ? | i | i | 45µM
CCCCNC(=O)CS(=O)Cc1nc(-c2cccs2)oc1C (stereo not drawn) | i | i | i | i | 6.3µM
COC(=O)C1=C(C)NC(=S)NC1c1ccc(-c2ccccc2C(=O)OC)o1 (stereo not drawn) | i | i | i | i | ?
COC(=O)c1sccc1S(=O)(=O)N1CCN(c2cccc(C)c2C)CC1 | i | nt | nt | nt | i
CC(C)(C)c1ccc(C(=O)Nc2ccc(C=C(C#N)C#N)cc2)cc1 | i | i | i | i | 3.2µM
Cc1cc(NS(=O)(=O)c2ccc(NC(=O)/C=C/c3ccc(C)o3)cc2)nc(C)n1 | ? | i | i | i | 3.2µM
N#CC1=C(N)Oc2cc(O)ccc2C1c1ccc2c(c1)OCO2 (stereo not drawn) | i | i | i | i | nt
CCOC(=O)c1c(C)oc2nc(C)nc(NCc3cccc(OC)c3)c12 | i | nt | nt | nt | i
NS(=O)(=O)c1ccc(N/C=C\C(=O)c2ccc(F)cc2)cc1 | i | i | i | i | i
CCN(CC)CCn1c(NC(=O)c2ccc(Cl)cc2)nc2ccccc21 | i | i | i | i | i
Cn1cncc1C#Cc1ccc2cc(CCO)oc(=O)c2c1 | i | i | i | nt | 11µM
Cn1ccc(NC(=O)CCl)n1 | i | i | i | i | 14µM
CC(=O)Nc1ccc(NC(=O)CC2Nc3cccc4cccc(c34)NC2=O)cc1 (stereo not drawn) | i | i | i | i | ?
Cc1ccc(/C=C/c2nc3ccccc3s2)s1 | i | ? | i | 28µM | i
O=C(/C=C/C(Cl)(Cl)Cl)Nc1ccc(Cl)cc1 | i | ? | i | nt | nt
COc1ccc(C[C@H]2c3cc(O)c(OC)cc3CC[N+]2(C)[O-])cc1O (stereo partly drawn) | i | i | ? | i | 18µM
CN1CCC(=C2c3ccccc3CCc3sccc32)CC1 | i | i[18.4 µM] | i | i | i
O=C1CC(N2CCSCC2)C(=O)N1c1cccc(Br)c1 (stereo not drawn) | i | 32µM | i | i | 45µM
CC1(C)CC(=O)C(C2C3=C(CC(C)(C)CC3=O)Oc3ccc4ccccc4c32)C(=O)C1 (stereo not drawn) | i | i | i | i | nt
COc1ccc(CCNc2nc3cc(OC)c(OC)cc3c3nc(-c4cccnc4)nn23)cc1OC | i | nt | nt | nt | i
O=C(Nc1ccc2c(c1)nc1n2CCSC1)c1ccccc1 | i | i | i | 16µM | i
C/C(=N/NC(=O)CNC(=O)c1ccccn1)c1cccc([N+](=O)[O-])c1 | i | i | i | i | 20µM
O=C(O)c1ccc(N=Nc2c(O)[nH]c3ccccc23)cc1 | i | ? | i | 14µM | i
Cc1ccccc1/C(N)=N/OC(=O)c1ccc(F)cc1 | i | i | i | 15.8µM | i
COc1ccc(C(C)=O)cc1COC(=O)c1ccc(S(=O)(=O)N(C)C)cc1 | i | i | i | i | 2.5µM
SMILES | TbPYK inhibitor | RE007 growth inh | AMA1-RON2 inh | LmPK inhibitor | Sm TGR block
O=c1cc2oc3cc(O)c(O)cc3c(-c3ccccc3O)c-2cc1O | i | nt | 1.1µM | i | 8.9µM
COc1ccc(NC2CC(=O)N(c3ccccc3)C2=O)cc1 (stereo not drawn) | i | i | i | i | ?
CCOC(=O)c1ccc(N2C(=O)CC(N3CCC(C(N)=O)(N4CCCCC4)CC3)C2=O)cc1 (stereo not drawn) | i | i | i | i | 28µM
COc1ccc(NC(=O)CCN2CCCC(C)C2)cc1 (stereo not drawn) | i | i | i | i | 89.1µM
Cc1ccc(CN(C(=O)c2ccccc2[N+](=O)[O-])C2CCS(=O)(=O)C2)o1 (stereo not drawn) | i | i | i | i | 32µM
CCOc1ccc(NC(=O)c2ccccc2O)cc1 | i | ? | i | i | i
Cc1ccc(/C=C/C(=O)Nc2ccc(Oc3ccccc3)cc2)o1 | ? | i | i | i | 18µM
COc1cc2cccc(OC)c(=O)c2c(O)c1OC | i | i | i | i | i
COc1nn(-c2ccccc2)c(=O)c(Cl)c1Cl | i | ? | i | i | 22µM
CCCCC/C(C=O)=C/c1ccccc1 | i | nt | nt | nt | nt
O=C(c1cccc2ccccc12)N1CCCCC1 | i | i | i | i | i
CCOc1ccc(C(=O)Oc2c(Sc3ccccc3)c(C)nn2C(C)(C)C)cc1OCC | i | nt | nt | nt | i
Cn1nnnc1SCC1=C(C(=O)O)N2C(=O)[C@@H](NC(=O)[C@H](OC=O)c3ccccc3)[C@H]2SC1 | i | nt | nt | nt | nt
Cc1ccc(-c2ccc(CCC(=O)O)n2-c2ccc(C(C)C)cc2)cc1 | i | nt | nt | nt | 40µM
Nc1ccc2c(c1)C(=O)c1ccccc1-2 | i | i | i | nt | nt
COc1ccc(C2=C(C(C)=O)Sc3nnc(-c4ccc(Cl)cc4)n3N2C(C)=O)cc1OC | i | nt | nt | nt | i
COc1cccc(NC(=O)Nc2cc(-c3cn4cccnc4n3)ccc2OC)c1 | i | nt | nt | nt | i
Cc1ccc(Cn2cc(CCC(=O)NC3CCC(C)CC3)c3ccccc32)cc1 (stereo not drawn) | i | nt | nt | nt | i
CC1CCCCN1CC(=O)Nc1ccc(N2CCCCCC2)cc1 (stereo not drawn) | i | i | 28µM | i | i
CCn1c(SCC(=O)NCc2ccco2)nnc1-c1cccs1 | i | i | i | i | 10µM
COc1cc(OC)c(NC(=O)C2CCN(S(=O)(=O)c3ccc4c(c3)oc(=O)n4C)CC2)cc1Cl | i | nt | nt | nt | i
Cc1onc(-c2c(F)cccc2Cl)c1C(=O)NCc1ccco1 | i | i | i | i | i
CCN(CC)C(=O)C(C)N(C#N)c1nc(Cl)nc(N(C)C)n1 (stereo not drawn) | i | i | i | i | i
Cc1oc(-c2ccc(Cl)cc2)nc1CS(=O)CC(=O)NCc1ccc2c(c1)OCO2 (stereo not drawn) | i | i | i | i | 14µM
O=C(O)CCc1ccc(-c2ccccc2)o1 | i | ? | i | i | 1.41µM
CN=c1scc(C)n1/N=C/c1ccc(O)c(O)c1O | ? | ? | ? | ? | 22µM
O=C(COc1ccc(Cl)cc1Cl)NCc1ccco1 | i | ? | i | i | i
